# This is a sample that favours compounds with a hit; in the whole collection about 4.1% have one here.
# PglD DTNB: inhibitors of Campylobacter jejuni PglD acetyltransferase. purified PglD enzyme, DTNB colorimetric CoA detection. inhibition, % at 12.5 µM. 0.098% of 360,000 active; in the data active = inhibition above about 16%, passing the limit was not always enough
# ALR inh: human ALR oxidase inhibition via reduced H2O2; 3.8% of 290,000 active; purified ALR, DTT oxidation, H2O2 HRP-luminol luminescence; P55789; inhibition, % (concentration not given with the values);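 active = mean replicate inhibition above about 79%, with every replicate also reaching it, limit read from the data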
# CFTR F508del cor: correctors of CFTR F508del function in bronchial epithelial cells; AID 720511; 0.36% of 350,000 active; activity (quench increase), % at 7.58 µM; CFBE cells, YFP halide quenching; stimulated with forskolin plus potentiator P3; % fluorescence drop versus neutral controls;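 active = mean added fluorescence quench of at least 8% versus neutral control, with both replicates also reaching 8%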;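 also: cells transiently co-express mutant CFTR-F508del with the halide-sensitive YFP; corrector assay measuring rescue of mutant channel to the surface after 24 h compound exposure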
# CASP6 VEID inh: blocks human caspase-6 cleavage activity. P55212. 0.53% of 350,000 active. purified caspase-6, Z-VEID-R110 cleavage fluorescence. inhibition, % at 12.5 µM. AID 686996;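 active = mean inhibition across replicates at least about 35%, with every replicate also reaching that limit, limit read from the data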;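 also: 0% = median of neutral control wells and 100% = no fluorescence left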
# NSD2 inh: inhibitors of human histone methyltransferase NSD2. 0.54% of 310,000 active. O96028. AID 743445. inhibition, % at 12.5 µM. NSD2 peptide methylation, AlphaScreen, 120 min; in the data active = inhibition above about 50%
# HIV Env fusion: HIV envelope-mediated fusion inhibition; HeLa-JRFL Env/CEM21 cell fusion, luciferase; inhibition, % at 12.3 µM; 1.1% of 360,000 active;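 active = mean replicate inhibition score of at least 50 and every replicate individually at or above 50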;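 also: 0% = plate neutral controls and 100% = maraviroc near 300 nM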
# AlphaScreen art: interferes with AlphaScreen signal, flagging NSD2 false positives; AC35, µM (top dose mostly 10 µM), without a hit: top-dose activity change, negative = signal loss; AlphaScreen artifact counterscreen, preloaded methylated H4 peptide; shares compounds with NSD2 inh; AID 1053174; 9.4% of 1,500 active; call rule not given here
# Starred values were filed as active, the others as inactive; · = no result shown; [ ] = dose if it differs, or a comment.
SMILES,PglD DTNB,ALR inh,CFTR F508del cor,CASP6 VEID inh,NSD2 inh,HIV Env fusion,AlphaScreen art
C[C@@H]1CN([C@H](C)CO)C(=O)c2cc(C#CCN(C)C)cnc2O[C@@H]1CN(C)C(=O)c1cnccn1,10.3,·,1.4,-1.3,·,·,·
COc1ccccc1C(=O)N1c2ccccc2Sc2ccccc21,-2.9,-9.7,·,·,-1.5,19.5,·
Cc1ccc(C)c(NC(=S)Nc2cccc3cnccc23)c1,·,-36.7,-0.6,20.4,97.6*,0.7,-6.1%
COc1ccc(C2C(C(=O)/C=C/c3ccco3)=C(O)C(=O)N2CCN2CCOCC2)cc1OC (stereo unspecified),0.1,-17.8,0.2,-0.5,71.7*,11.7,-1.1%
CCN(CC)CCCNc1nc(-n2nc(C)cc2C)nc2sc3c(c12)CC(C)(C)OC3,·,1.6,-0.7,-11.8,75.6*,2.7,-4.8%
CCNC(=O)C[C@@H]1C=C[C@@H](NS(=O)(=O)c2ccc(C)cc2)[C@@H](CO)O1,-0.4,·,-0.2,-4.9,·,18.0[16.7 µM],·
C[C@@H]1CCCCO[C@@H](CN(C)C(=O)Nc2ccc(C(F)(F)F)cc2)[C@@H](C)CN([C@H](C)CO)C(=O)c2cc(NC(=O)Nc3ccc(F)cc3)ccc2O1,·,·,3.9,0.7,·,·,·
O=[N+]([O-])c1ccccc1-c1ccc(C(=S)N2CCCC2)o1,-0.5,20.0,1.7,10.5,65.0*,-72.7,-9.4%
COc1ccc(NC(=O)N(C)C[C@@H]2Oc3ccc(NC(=O)Nc4ccccc4)cc3C(=O)N([C@@H](C)CO)C[C@H]2C)cc1,2.7,·,-0.6,-1.6,·,·,·
Cc1ccc(OCCCC(=O)Nc2ccccc2C(F)(F)F)cc1,-0.5,-13.1,·,·,54.2*,·,-0.4%
O=C(O)c1ccccc1C(=O)Nc1ccc(Nc2ccccc2)cc1,-2.2,·,-1.4,10.0,0.3,16.5,·
C[C@H]1CN([C@@H](C)CO)S(=O)(=O)c2ccc(C3=CCCCC3)cc2O[C@@H]1CN(C)S(=O)(=O)c1cn(C)cn1,·,·,-0.2,·,·,·,·
O=C1C=C(Nc2ccccc2O)c2ccccc2C1=O,-3.8,56.7,-4.6,41.4*,94.4*,·,-0.5%
COc1ccccc1-n1cc(-c2ccccc2)[nH]c1=S,·,50.2,3.9,0.0,0.0,4.8,·
C[C@@H](NC(=O)C[C@@H]1C[C@H]2c3cc(NC(=O)CC4CC4)ccc3O[C@H]2[C@@H](CO)O1)c1ccccc1,-3.3,·,4.5,-1.3,·,·,·
CC(C)(C)NC(=O)C(c1ccco1)N(C(=O)Cn1nnc(-c2ccc(F)cc2)n1)c1ccccc1F (stereo unspecified),·,28.7,·,·,50.1*,24.0,-3.2%
COC(=O)c1cccc(-c2ccc(C(c3c(C)[nH][nH]c3=O)c3c(C)[nH][nH]c3=O)o2)c1,5.2,-3.2,0.2,15.7,106.7*,-7.5,-5.0%
Cc1[nH]n(-c2ccccc2)c(=O)c1C(C[N+](=O)[O-])c1ccc(Cl)cc1 (stereo unspecified),-2.3,·,·,·,100.1*,7.3,0.3%
CC(C)n1c(NCc2nc3ccccc3n2C)nc2ccccc21,0.0,42.8,·,·,119.7*,-30.1,5.0%
CC1CC(C)CN(C(=O)C2CCN(S(=O)(=O)c3cccs3)CC2)C1 (stereo unspecified),0.9,5.0,1.3,-0.3,50.3*,4.4,-1.5%
Cc1ccnc(-n2c(CCN3C(=O)c4ccccc4C3=O)nc3ccccc3c2=O)c1,1.5,·,·,·,52.1*,-38.1,-0.5%
COc1ccc(C(c2c(C)[nH]n(-c3ccccc3)c2=O)c2c(C)[nH]n(-c3ccccc3)c2=O)cc1OC,-0.7,0.5,·,·,97.5*,·,-6.2%
CCN(CC)S(=O)(=O)c1cccc(C(=O)N/N=C/c2cccc(O)c2O)c1,·,-10.1,·,0.8,·,35.4,·
CN(C)CCCN1C(=O)c2cccc3c([N+](=O)[O-])ccc(c23)C1=O,·,68.7,·,·,70.7*,·,-1.8%
Cn1c(-c2ccc(F)cc2)cnc1NCc1cccc([N+](=O)[O-])c1,2.3,18.9,·,-5.9,0.5,-4.7,·
SMILES,PglD DTNB,ALR inh,CFTR F508del cor,CASP6 VEID inh,NSD2 inh,HIV Env fusion,AlphaScreen art
O=C(C[C@H]1CC[C@@H]2[C@H](COC[C@H](O)CN2C(=O)c2cccnc2)O1)NCc1ccccc1,-1.5,·,-0.7,0.3,·,·,·
CCCNC(=O)Nc1ccc2c(c1)C(=O)N(C)[C@@H]1CC[C@H](CC(=O)O)O[C@@H]1CO2,8.1,·,2.6,·,·,-4.4[16.7 µM],·
CS(=O)(=O)Nc1ccc2c(c1)[C@H]1C[C@H](CC(=O)NCc3ccccn3)O[C@H](CO)[C@H]1O2,-0.9,·,1.2,-5.1,·,0.0[16.7 µM],·
O=C1C=C(Nc2cccnc2)c2ccccc2C1=O,·,·,-1.4,95.9*,98.8*,-7.7,0.4%
Cc1cc(C(=O)COC(=O)c2ccc(F)cc2)c(C)n1C,-4.6,-10.3,1.0,0.7,-2.5,·,·
C[C@@H]1CN([C@H](C)CO)C(=O)c2cccc(N(C)C)c2O[C@H]1CN(C)Cc1ccc(Oc2ccccc2)cc1,-2.1,·,1.9,0.6,·,13.4[16.7 µM],·
COc1ccc(S(=O)(=O)Nc2ccc3c(c2)C(=O)N([C@H](C)CO)C[C@@H](C)[C@@H](CN(C)Cc2ccccc2)OCCCC[C@@H](C)O3)cc1,-2.6,·,-0.1,·,·,-28.6[16.7 µM],·
O=C(CN1CCCCC1)NC(=O)NC1CCCC1,·,-1.4,-1.8,-2.5,-1.3,4.9,·
O=C(O)CC(C(=O)O)N1C(=O)/C(=C/c2ccc(-c3nc4ccccc4s3)o2)SC1=S (stereo unspecified),6.3,49.0,·,·,66.9*,·,-6.1%
Cc1cc(=O)[nH]c(COc2ccccc2)n1,-5.4,-14.7,·,·,54.7*,·,-4.8%
O=C(Cc1csc(N2CCOCC2)n1)N/N=C/c1ccc(O)c(O)c1O,0.3,·,-3.0,18.8,76.7*,7.6,-8.6%
O=C1C=C(O)c2[nH]c(=O)ccc2C1=O,·,·,-0.4,84.2*,93.8*,26.2,0.6%
Cc1ccccc1Cn1cnc2c(cnn2C(C)(C)C)c1=O,-5.4,-11.6,·,·,-2.3,·,·
CNc1ccc(Br)cc(C(=O)/C=C/c2cccc(OC)c2OC)c1=O,-4.3,5.7,·,·,51.1*,-51.1,-7.5%
CC1CCCC(C)N1C(=O)COC(=O)c1ccc([N+](=O)[O-])o1 (stereo unspecified),0.9,-15.7,2.1,6.5,68.6*,-7.4,-4.8%
O=C(N[C@@H]1CC[C@@H](CCNS(=O)(=O)c2ccc(F)cc2)O[C@H]1CO)C1CC1,-0.8,·,-1.6,-2.5,·,-1.4[16.7 µM],·
CC(=O)Nc1ccc(NC2=C/C(=N/S(=O)(=O)c3cccs3)c3ccccc3C2=O)cc1,·,-58.0,·,98.5*,83.0*,-7.7,-9.8%
Cc1ccc(S(=O)(=O)N[C@H]2CC[C@H](CCNC(=O)c3ccccc3F)O[C@@H]2CO)cc1,1.3,·,0.4,1.4,·,10.6[16.7 µM],·
COC(=O)c1ccc(C2C(C(=O)c3cc4ccccc4o3)=C(O)C(=O)N2c2cc(C)on2)cc1 (stereo unspecified),-2.2,18.6,-0.8,0.6,2.1,-3.6,·
